Data reported in PubChem BioAssay (NCATS).
Records with an inconclusive call do not appear. Active and inactive are the calls of the source. Unless noted, calls follow the shape of the dose curve; as a rule, active = well fitted curve in either direction with a large enough effect (not every such curve was filed as active); inconclusive = small, poorly fitted or top-dose-only effect, or another doubt; inactive = flat fitted curve, though single readings scatter.

Experiments:
[1] = target: Lysosomal acid glucosylceramidase (Homo sapiens) (UniProt P04062); experiment: Glucocerebrosidase-p2 (AID 348; in the data active = potency below about 10 µM; also: potency is read from the fitted curve at half-maximal effect); conditions: purified GBA, blue fluorogenic substrate, 40 min
Lysosomal acid glucosylceramidase (Homo sapiens), sequence (P04062 whole entry, looked up): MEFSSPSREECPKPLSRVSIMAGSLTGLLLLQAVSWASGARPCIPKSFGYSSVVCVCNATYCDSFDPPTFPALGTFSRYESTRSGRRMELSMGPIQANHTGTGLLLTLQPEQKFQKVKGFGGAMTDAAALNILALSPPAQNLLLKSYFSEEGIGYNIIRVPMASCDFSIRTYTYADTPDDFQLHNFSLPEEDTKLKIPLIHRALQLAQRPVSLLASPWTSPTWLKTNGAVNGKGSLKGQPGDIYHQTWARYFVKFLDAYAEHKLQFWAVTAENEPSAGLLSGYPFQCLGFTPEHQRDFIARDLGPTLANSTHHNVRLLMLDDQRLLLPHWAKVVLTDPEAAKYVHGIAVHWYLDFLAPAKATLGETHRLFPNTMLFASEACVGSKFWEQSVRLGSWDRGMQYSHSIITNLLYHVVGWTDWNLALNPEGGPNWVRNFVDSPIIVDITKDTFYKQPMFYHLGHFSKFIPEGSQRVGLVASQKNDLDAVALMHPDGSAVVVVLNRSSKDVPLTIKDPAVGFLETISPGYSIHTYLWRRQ
Method in brief: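 Normal human glucocerebrosidase (0.2 nM) with blue fluorogenic substrate (80 uM final) in citrate/phosphate pH 5.9 with 10mM sodium taurocholate, 0.01% tween-20; 40 min RT, NaOH/glycine stop; fluorescence Ex 365/Em 440; AC50 from a titration from 0.6 nM upwards.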

[2] = AP1 Signaling Pathway (AID 357); conditions: ME-180 AP-1-bla reporter, EGF-induced, beta-lactamase ratio, 5 h; at 7.69 µM (top of the series) unless noted;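 also: ME-180 reporter cells stimulated with EGF at its EC50 level; % is scaled to controls: 0 for no effect and ±100 for the full control effect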
Method in brief: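 Titration-series screen for positive or negative modulators of EC50 EGF-induced signaling in ME-180 cells carrying an AP-1-driven beta-lactamase reporter. After 5 hours at 37 degrees Celsius, CCF4 460nm/530nm emission ratio gave %Activity; AC50 values derived.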

[3] = target: Cytochrome P450 1A2 (Homo sapiens) (UniProt P05177); experiment: p450-cyp1a2 (AID 410; calls by dose curve; also: potency is read from the fitted curve at half-maximal effect); conditions: recombinant CYP1A2, luciferin-ME demethylation, luminescence; series mostly up to 57 µM
Cytochrome P450 1A2 (Homo sapiens), sequence (P05177 whole entry, looked up): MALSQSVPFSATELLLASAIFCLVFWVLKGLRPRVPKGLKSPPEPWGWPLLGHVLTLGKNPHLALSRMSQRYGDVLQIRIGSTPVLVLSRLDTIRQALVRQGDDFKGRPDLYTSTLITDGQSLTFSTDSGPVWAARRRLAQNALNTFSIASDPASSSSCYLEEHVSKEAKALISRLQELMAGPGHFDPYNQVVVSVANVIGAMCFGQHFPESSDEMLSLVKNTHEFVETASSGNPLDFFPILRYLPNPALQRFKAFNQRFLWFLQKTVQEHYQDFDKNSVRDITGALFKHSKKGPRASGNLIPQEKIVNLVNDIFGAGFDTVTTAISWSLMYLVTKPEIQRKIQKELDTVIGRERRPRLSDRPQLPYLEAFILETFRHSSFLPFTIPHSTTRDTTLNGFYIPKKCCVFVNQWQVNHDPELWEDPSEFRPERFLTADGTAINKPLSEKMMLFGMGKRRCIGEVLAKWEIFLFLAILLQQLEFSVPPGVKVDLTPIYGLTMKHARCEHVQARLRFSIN
Method in brief: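 20nM CYP1A2, 100uM Luciferin-ME (=Km), 100mM KPO4; cpd 10 min RT; +NADPH regen, 60 min RT; stop/detect 20 min; luminescence. Normalized to furafylline 57 uM = full inhibition.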

[4] = NFAT Signaling Pathway (AID 444); conditions: Jurkat NFAT-bla M1, carbachol, beta-lactamase ratio, 5 h; at 7.69 µM (top of the series) unless noted;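 also: carbachol stimulus at about its EC50 of 1 µM final; % is scaled to controls: 0 for no effect and ±100 for the full control effect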
Method in brief: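 Read-out: CCF4 FRET ratio (460 nm/530 nm) after 1 h RT dye loading, used for %activity and AC50 from titration series. Cells: Jurkat NFAT-β-lactamase/M1 line, treated with compound plus 1 uM carbachol for 5 h, 37 °C.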

[5] = Stat Signaling Pathway (AID 446); conditions: ME-180 SIE beta-lactamase reporter, IL-6 stimulated, 5 h; at 7.69 µM (top of the series) unless noted;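 also: ME-180 cervical cancer cells given 40 pM IL-6 alongside compound; SIE-controlled beta-lactamase reporter measured as 460/530 nm FRET emission ratio; % is scaled to controls: 0 for no effect and ±100 for the full control effect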
Method in brief: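 Normalization used AC90 stimulation (300 pM IL-6) and AC90 inhibition (125 nM pan-JAK inhibitor at 40 pM IL-6). The underlying signal is SIE-driven beta-lactamase in ME-180 cells after 5 h IL-6 exposure with compound.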

[6] = target: Glucocorticoid receptor (Homo sapiens) (UniProt P04150); experiment: GR-EFC Redistribution (AID 451; calls by dose curve; also: potency is read from the fitted curve at half-maximal effect); conditions: CHO-K1 GR-EFC translocation, beta-gal luminescence, 2 h
Glucocorticoid receptor (Homo sapiens), sequence (P04150 whole entry, looked up, the tested form may be a part): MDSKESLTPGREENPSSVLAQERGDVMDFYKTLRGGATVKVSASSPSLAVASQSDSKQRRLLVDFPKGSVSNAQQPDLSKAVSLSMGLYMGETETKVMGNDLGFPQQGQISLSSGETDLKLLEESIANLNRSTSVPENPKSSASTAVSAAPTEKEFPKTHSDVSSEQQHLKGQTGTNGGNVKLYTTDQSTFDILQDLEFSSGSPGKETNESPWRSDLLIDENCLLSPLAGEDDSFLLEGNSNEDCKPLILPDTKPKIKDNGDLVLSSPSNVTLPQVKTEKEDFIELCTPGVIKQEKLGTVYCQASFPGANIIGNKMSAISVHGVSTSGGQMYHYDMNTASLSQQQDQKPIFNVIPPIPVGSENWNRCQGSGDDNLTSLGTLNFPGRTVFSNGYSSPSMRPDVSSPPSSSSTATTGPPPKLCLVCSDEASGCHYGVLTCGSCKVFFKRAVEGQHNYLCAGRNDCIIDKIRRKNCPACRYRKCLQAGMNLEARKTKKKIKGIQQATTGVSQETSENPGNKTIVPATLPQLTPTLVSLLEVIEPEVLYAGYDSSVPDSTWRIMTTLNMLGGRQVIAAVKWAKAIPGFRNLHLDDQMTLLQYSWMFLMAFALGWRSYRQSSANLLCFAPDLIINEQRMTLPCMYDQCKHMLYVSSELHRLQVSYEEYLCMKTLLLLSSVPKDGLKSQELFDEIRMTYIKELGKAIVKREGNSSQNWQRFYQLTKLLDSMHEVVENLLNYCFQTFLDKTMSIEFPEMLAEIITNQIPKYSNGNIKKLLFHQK
Method in brief: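 Translocation of GR-ED fusion to nuclear EA restores b-gal, read by luminescence after 1 h room-temperature detection. Engineered CHO-K1 biosensor cells, 1,000/well, exposed 2 h at 37 C to titrations up to 46 uM final.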

[7] = target: Mitogen-activated protein kinase 10 (Mus musculus) (UniProt Q61831); experiment: JNK3 AlphaScreen Assay (AID 530); conditions: JNK3 lysate, c-Jun phosphorylation; series mostly up to 57.1 µM;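 also: kinase came from lysate of stimulated human HepG2 cells; signal reports phosphorylation of biotinylated GST-cJun 1-79 at Ser73 with 10 µM ATP; % is scaled to controls: 0 for no effect and ±100 for the full control effect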
Method in brief: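 Kinase buffer: 20 mM Tris-HCl pH 7.6, 10 mM MgCl2, 1 mM DTT, 0.1 mM Na3VO4, 0.01% Tween-20; ATP 10 uM. Substrate biotin-GST-cJun(1-79), enzyme from activated HepG2 lysates. Detection by Ser73 phospho-antibody AlphaScreen.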

[8] = target: Cytochrome P450 3A4 (Homo sapiens) (UniProt P08684); experiment: qHTS Assay for Activators of Cytochrome P450 3A4 (AID 885; active = well fitted curve in the direction sought with a large enough effect; an effect the other way counts as inactive or inconclusive; also: nearly all actives have a fitted effect of over 65% in size); conditions: recombinant CYP3A4, Luciferin-PPXE luminescence, 60 min; series mostly up to 57.1 µM
Cytochrome P450 3A4 (Homo sapiens), sequence (P08684 whole entry, looked up): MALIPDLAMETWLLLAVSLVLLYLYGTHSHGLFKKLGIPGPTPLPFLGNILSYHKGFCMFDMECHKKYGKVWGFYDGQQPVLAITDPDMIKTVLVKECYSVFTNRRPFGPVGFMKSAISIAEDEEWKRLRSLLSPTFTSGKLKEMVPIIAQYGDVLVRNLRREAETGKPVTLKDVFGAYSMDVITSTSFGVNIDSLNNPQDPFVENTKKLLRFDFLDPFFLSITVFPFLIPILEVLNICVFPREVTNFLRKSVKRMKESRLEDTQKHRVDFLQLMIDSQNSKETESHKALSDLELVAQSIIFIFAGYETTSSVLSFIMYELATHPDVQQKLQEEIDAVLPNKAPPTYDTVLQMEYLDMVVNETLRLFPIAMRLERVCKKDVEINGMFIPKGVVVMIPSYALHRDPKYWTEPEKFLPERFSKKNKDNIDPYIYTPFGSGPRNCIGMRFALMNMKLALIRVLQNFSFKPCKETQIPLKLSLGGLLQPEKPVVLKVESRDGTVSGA
Method in brief: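 Human CYP3A4 dealkylates Luciferin-PPXE to luciferin, which luciferase detection converts to light. Substrate was at its KM (25uM), buffer 200mM KPO4, reaction 60 min at RT.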

[9] = Counterscreen qHTS for small molecule stabilizers of the endoplasmic reticulum resident proteome: GLuc-NoTag assay (AID 1508627; active = well fitted curve in the direction sought with a large enough effect; an effect the other way counts as inactive or inconclusive;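 also: SH-SY5Y cells given compound then 100 nM thapsigargin to empty ER calcium; 0% = thapsigargin alone and -100% = DMSO vehicle control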); conditions: Gaussia luciferase NoTag secretion counterscreen, luminescence, thapsigargin 100 nM for final 4 h; series mostly up to 76.4 µM
Method in brief: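 Counterscreen line: SH-SY5Y-GLuc-NoTag cells, treated with compound 19 hr before a 4 hr, 100 nM thapsigargin calcium depletion. Secreted Gaussia luciferase in the medium was measured by luminescence after coelenterazine was added (0.07x final), with cells unlysed.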

[10] = target: Glucocorticoid receptor (Homo sapiens) (UniProt P04150); experiment: GR-GFP Redistribution (AID 450;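 active = compounds whose dose series gives a full or clear partial fitted curve of increased nuclear translocation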; also: potency is read from the fitted curve at half-maximal effect); conditions: U2OS GR-GFP nuclear translocation, laser cytometry, 2 h
[11] = target: Dual specificity protein kinase CLK4 (Homo sapiens) (UniProt Q9HAZ1); experiment: qHTS Assay for Inhibitors of CDC-like Kinase 4 (Kinase-Glo Assay) (AID 1770; active = well fitted curve in the direction sought with a large enough effect; an effect the other way counts as inactive or inconclusive; also: % is scaled to controls: 0 for no effect and ±100 for the full control effect; nearly all actives have a fitted effect of over 65% in size); conditions: recombinant Clk4, Kinase-Glo ATP depletion luminescence; series mostly up to 66.7 µM
Dual specificity protein kinase CLK4 (Homo sapiens), sequence (Q9HAZ1 whole entry, looked up): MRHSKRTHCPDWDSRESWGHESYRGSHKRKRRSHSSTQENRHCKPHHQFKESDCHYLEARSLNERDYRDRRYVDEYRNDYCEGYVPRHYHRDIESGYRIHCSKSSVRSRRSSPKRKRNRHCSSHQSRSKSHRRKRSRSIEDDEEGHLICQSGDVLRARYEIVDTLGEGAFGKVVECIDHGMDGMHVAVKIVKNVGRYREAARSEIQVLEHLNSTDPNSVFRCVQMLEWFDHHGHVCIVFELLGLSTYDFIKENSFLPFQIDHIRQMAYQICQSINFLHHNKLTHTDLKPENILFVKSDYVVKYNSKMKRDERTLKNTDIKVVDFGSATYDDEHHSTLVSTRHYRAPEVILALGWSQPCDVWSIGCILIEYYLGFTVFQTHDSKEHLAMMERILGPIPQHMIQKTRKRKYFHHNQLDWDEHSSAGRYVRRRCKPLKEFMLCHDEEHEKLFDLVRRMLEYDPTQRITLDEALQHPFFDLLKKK
Method in brief: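 Substrate mix (RS peptide 100 uM, ATP 1 uM) dispensed, compound pinned in, then Clk4 added to 25 nM final. Incubated 4.5 h at RT; Kinase-Glo reagent added, luminescence read after 5 min.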

[12] = target: Dual specificity protein kinase CLK4 (Homo sapiens) (UniProt Q9HAZ1); experiment: qHTS Assay for Inhibitors of CDC-like Kinase 4 (ADP-Glo Assay) (AID 1771; active = well fitted curve in the direction sought with a large enough effect; an effect the other way counts as inactive or inconclusive; also: % is scaled to controls: 0 for no effect and ±100 for the full control effect; nearly all actives have a fitted effect of over 70% in size); conditions: recombinant CLK4, ADP-Glo luminescence; series mostly up to 80 µM
Method in brief: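 25 nM Clk4, 100 uM RS peptide, 1 uM ATP (final); 2 mM MgCl2, 0.5 mM EGTA, 2.5 mM DTT, 0.01% Triton X-100; 1 hr RT. ADP-Glo readout: ATP depletion 45 min, conversion/luciferase 30 min, luminescence.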

[13] = target: Dual specificity protein kinase CLK4 (Homo sapiens) (UniProt Q9HAZ1); experiment: qHTS Assay for Inhibitors of CDC-like Kinase 4 (ADP-FP Assay) (AID 1795; active = well fitted curve in the direction sought with a large enough effect; an effect the other way counts as inactive or inconclusive;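 also: recombinant human CLK4 phosphorylating RS repeat peptide at 1 µM ATP; % is scaled to controls: 0 for no effect and ±100 for the full control effect; nearly all actives have a fitted effect of over 60% in size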); conditions: Transcreener ADP fluorescence polarization; series mostly up to 50 µM
Method in brief: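 Clk4 6.25 nM; RS peptide 100 uM; ATP 1 uM; 25 mM Tris pH 7.5, 10 mM MgCl2; 1 h reaction. ADP detected via antibody/orange tracer FP displacement; TG003 positive control.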

[14] = target: Ubiquitin carboxyl-terminal hydrolase 1 (Homo sapiens) (UniProt O94782); experiment: Inhibitors of USP1/UAF1: Pilot qHTS (AID 504865; active = well fitted curve in the direction sought with a large enough effect; an effect the other way counts as inactive or inconclusive;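 also: rhodamine fluorescence freed from ubiquitin-rhodamine substrate followed over time; top concentration of the series differs between compounds; % is scaled to controls: 0 for no effect and ±100 for the full control effect; nearly all actives have a fitted effect of over 35% in size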); conditions: purified USP1/UAF1, Ub-rhodamine cleavage fluorescence; series mostly up to 54.9 µM
Ubiquitin carboxyl-terminal hydrolase 1 (Homo sapiens), sequence (O94782 whole entry, looked up): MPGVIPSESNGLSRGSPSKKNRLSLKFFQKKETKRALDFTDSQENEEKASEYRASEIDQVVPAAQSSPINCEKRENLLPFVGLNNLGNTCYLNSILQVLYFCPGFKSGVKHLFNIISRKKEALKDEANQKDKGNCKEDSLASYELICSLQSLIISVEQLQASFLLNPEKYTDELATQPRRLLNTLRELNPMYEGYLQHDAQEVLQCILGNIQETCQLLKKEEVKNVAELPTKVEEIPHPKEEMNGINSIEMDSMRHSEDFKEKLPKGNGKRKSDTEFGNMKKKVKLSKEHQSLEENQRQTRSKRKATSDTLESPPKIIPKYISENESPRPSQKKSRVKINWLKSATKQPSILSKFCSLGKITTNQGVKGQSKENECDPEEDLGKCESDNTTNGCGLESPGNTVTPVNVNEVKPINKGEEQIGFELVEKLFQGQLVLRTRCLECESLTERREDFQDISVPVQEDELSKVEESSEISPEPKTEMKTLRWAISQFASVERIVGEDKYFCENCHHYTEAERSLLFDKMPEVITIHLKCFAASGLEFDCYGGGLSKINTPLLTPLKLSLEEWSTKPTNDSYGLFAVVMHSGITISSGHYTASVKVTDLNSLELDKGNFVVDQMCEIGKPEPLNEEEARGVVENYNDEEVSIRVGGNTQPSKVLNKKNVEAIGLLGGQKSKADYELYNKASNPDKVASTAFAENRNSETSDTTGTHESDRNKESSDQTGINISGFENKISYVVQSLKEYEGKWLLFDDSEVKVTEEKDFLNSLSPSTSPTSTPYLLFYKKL
Method in brief: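 In 50mM HEPES pH 7.8 containing 0.5mM EDTA, 1mM TCEP, 0.1 mg/ml BSA and 0.01% Tween-20, 1nM USP1/UAF1 is exposed to compound for 15 min, then Ub-Rho (150nM final) is added and fluorescence is read over time.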

[15] = target: 3',5'-cyclic-AMP phosphodiesterase 4B (Homo sapiens) (UniProt Q07343); experiment: qHTS Assay for Inhibitors of PDE-IV (AID 607; active = well fitted activation curve with a large enough effect in the main read-out, with a control signal flat, not every such curve was filed as active; also: % of control where 0% means no effect); conditions: HEK293 ACTOne CNG channel cells, membrane potential fluorescence; series mostly up to 22.9 µM
3',5'-cyclic-AMP phosphodiesterase 4B (Homo sapiens), sequence (Q07343 whole entry, looked up): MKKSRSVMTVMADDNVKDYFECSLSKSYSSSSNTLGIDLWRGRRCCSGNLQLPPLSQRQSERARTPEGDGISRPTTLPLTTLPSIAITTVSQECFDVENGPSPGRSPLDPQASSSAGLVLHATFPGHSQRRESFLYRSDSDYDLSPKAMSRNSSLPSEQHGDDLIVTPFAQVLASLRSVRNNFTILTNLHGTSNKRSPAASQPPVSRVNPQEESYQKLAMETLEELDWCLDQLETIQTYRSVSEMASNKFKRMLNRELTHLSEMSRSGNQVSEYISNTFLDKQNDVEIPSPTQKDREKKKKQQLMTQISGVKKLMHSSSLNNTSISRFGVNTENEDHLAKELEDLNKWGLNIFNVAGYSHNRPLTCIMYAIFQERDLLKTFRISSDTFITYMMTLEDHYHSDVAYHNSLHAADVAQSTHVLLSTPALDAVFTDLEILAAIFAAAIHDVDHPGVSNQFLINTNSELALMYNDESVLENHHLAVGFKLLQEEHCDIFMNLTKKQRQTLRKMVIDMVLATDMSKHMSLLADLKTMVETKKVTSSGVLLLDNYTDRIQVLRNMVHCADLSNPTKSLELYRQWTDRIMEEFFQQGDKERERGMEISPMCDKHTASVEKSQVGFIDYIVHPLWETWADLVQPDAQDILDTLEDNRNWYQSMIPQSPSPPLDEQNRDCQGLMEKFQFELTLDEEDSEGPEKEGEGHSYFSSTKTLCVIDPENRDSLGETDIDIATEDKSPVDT
Method in brief: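 HEK293 ACTOne cells with CNG channel (1000/well), endogenous PDE4; membrane potential dye, compounds up to 22.9 uM final. Fluorescence Ex 535/Em 590; RO 20-1724 (100 uM final) as reference.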

[16] = Confirmatory qHTS for small molecule stabilizers of the endoplasmic reticulum resident proteome: Secreted ER Calcium Modulated Protein (SERCaMP) assay (AID 1508628; active = well fitted curve in the direction sought with a large enough effect; an effect the other way counts as inactive or inconclusive; also: potency is read from the fitted curve at half-maximal effect; nearly all actives have a fitted effect of over 40% in size); conditions: SERCaMP secreted luciferase ER calcium/proteostasis reporter; series mostly up to 76.3 µM
Method in brief: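 GLuc-SERCaMP-expressing SH-SY5Y cells, pretreated 16 h with compound, are challenged with thapsigargin to empty ER calcium stores; after 4 h, coelenterazine is added directly to the medium and luminescence is imaged.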

[17] = Cell Viability qHTS for small molecule stabilizers of the endoplasmic reticulum resident proteome (AID 1508629; active = well fitted curve in the direction sought with a large enough effect; an effect the other way counts as inactive or inconclusive); conditions: cell viability counter-screen, 100 nM thapsigargin for final 4 h
[18] = Confirmation and Secondary Assay for Modulators of Hemoglobin Beta Chain Splicing at IVS2 654 locus (AID 910; active = well fitted curve in the direction sought with a large enough effect; an effect the other way counts as inactive or inconclusive;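 also: HeLa cells stably carrying EGFP split by mutant beta-globin IVS2-654 intron; per-well total GFP intensity by laser scanning cytometry after 2-day treatment; % of control where 0% means no effect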); conditions: HeLa EGFP-654 splicing reporter, GFP fluorescence, 48 h; series mostly up to 38.3 µM
Method in brief: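 Readout: per-well total peak green fluorescence (488 nm ex, 500–520 nm em) from objects 5–250 µm, reflecting correct splicing of an EGFP-654 reporter. Compounds were applied for 2 days at 37 °C to overnight-plated HeLa EGFP-654 cells; controls were DMSO and 500 nM IVS2-654 PNA.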

[19] = qHTS Assay for Identification of Small Molecule Agonists for Hypoxia Response Element Signaling Pathway (AID 914; active = well fitted activation curve with a large enough effect in the signal ratio, with a control signal flat, not every such curve was filed as active; the % refers to the signal ratio; also: % of control where 0% means no effect); conditions: ME-180 HRE-bla reporter, beta-lactamase ratio, CoCl2, 17 h; activation: hits give high values
Method in brief: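 ME-180 cells carrying an HRE-driven beta-lactamase reporter were treated with compounds in a titration series plus an EC50 level of CoCl2 for 17 h at 37 degrees Celsius; CCF4 readout as the 460nm/530nm ratio gave AC50 values.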

COCCn1c(=O)c(CCc2ccccc2)nc2cnc(OC)nc21
active: Potency [3] 10 µM
inactive: Potency [1] > 11.4 µM | activity change, negative = inhibition [2] -6.75% | activity change, negative = inhibition [4] -10.3% | activity, negative = inhibition [5] -4.28% | Potency [6] > 46 µM | outcome [7] | Potency [8] | Potency [9]

Cn1cc(-c2nc3cncnc3n(-c3ccccc3)c2=O)c2ccccc21
inactive: Potency [1] > 11.4 µM | activity change, negative = inhibition [2] -24% | activity change, negative = inhibition [4] 11.2% | activity, negative = inhibition [5] -2.15% | Potency [10] > 9.22 µM | Potency [6] > 46 µM | Potency [8] | Potency [11] | Potency [12] | Potency [13] | Potency [14] | Potency [9]

COc1cccc(Nc2ncc3nc(-c4ccccc4)c(=O)n(C[C@H]4CCCO4)c3n2)c1
inactive: Potency [1] > 11.4 µM | activity change, negative = inhibition [4] -8.66% | activity, negative = inhibition [5] 4.51% | Potency [10] > 9.22 µM | Potency [6] > 46 µM | outcome [7] | Potency [15]
active: Potency [16] 39.8 µM

COCCn1c(=O)c(-c2ccccc2)nc2cnc(Oc3ccc(OC)cc3)nc21
active: Potency [3] 1.26 µM | Potency [16] 39.8 µM
inactive: Potency [1] > 11.4 µM | activity change, negative = inhibition [2] -27.8% | activity change, negative = inhibition [4] 0.481% | activity, negative = inhibition [5] -10.2% | Potency [10] > 9.22 µM | Potency [6] > 46 µM | outcome [7] | Potency [8] | Potency [11] | Potency [12] | Potency [13] | Potency [14] | max response [17] 4.93%

Cc1ccccc1-c1nc(NC2CCNCC2)c2ccccc2n1
active: Potency [3] 20 µM | Potency [16] 31.6 µM
inactive: Potency [1] > 11.4 µM | activity change, negative = inhibition [2] 19.1% | activity change, negative = inhibition [4] 0.36% | activity, negative = inhibition [5] -7.16% | Potency [10] > 46 µM | Potency [6] > 46 µM | outcome [7] | Potency [15] | outcome [18] | activation [19] 12.4%

N#CCCn1c(=O)c(-c2cc(F)cc(F)c2)nc2cnc(OCc3ccccc3)nc21
inactive: Potency [1] > 11.4 µM | activity change, negative = inhibition [2] -10.3% | activity change, negative = inhibition [4] -0.0706% | activity, negative = inhibition [5] 3.6% | Potency [10] > 9.22 µM | Potency [6] > 46 µM | outcome [7] | Potency [15] | Potency [8]
active: Potency [3] 6.31 µM | Potency [16] 44.7 µM
